# High-throughput results (PubChem BioAssay)
# Sampled rows, rich in hits. Any-hit rate of the full collection: about 14%.
# FBPA Giardia inh: inhibitors of Giardia lamblia fructose-1,6-bisphosphate aldolase | A8B2U2 | purified Giardia FBPA | Potency, µM (titrated, usually from 59.6 µM), for the others: top-dose activity, negative = inhibition, actives largely listed as inhibitors | actives 0.71% (n = 290,000) | AID 2451; further: potency means the concentration at half of the fitted maximal effect; nearly all actives have a fitted effect of over 55% in size
# Target sequence (A8B2U2 whole entry, looked up): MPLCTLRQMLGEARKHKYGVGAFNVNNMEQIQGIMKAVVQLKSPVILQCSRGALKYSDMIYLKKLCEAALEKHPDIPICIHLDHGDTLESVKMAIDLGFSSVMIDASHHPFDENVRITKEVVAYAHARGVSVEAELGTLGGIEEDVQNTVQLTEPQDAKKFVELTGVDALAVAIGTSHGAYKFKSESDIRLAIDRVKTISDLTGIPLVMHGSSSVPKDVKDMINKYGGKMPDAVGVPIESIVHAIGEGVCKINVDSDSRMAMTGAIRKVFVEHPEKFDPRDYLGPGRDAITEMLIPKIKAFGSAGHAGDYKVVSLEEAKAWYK
#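 40 nM FBPA preincubated 10 min at RT with compound (up to 57.5 uM final), then substrate plus GAPDH/TPI/NAD/arsenate coupling and diaphorase/resazurin added. Fluorescence read after 20 min at RT, 525/598 nm.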
# Sm TGR inh: inhibitors of Schistosoma mansoni thioredoxin glutathione reductase | Potency, µM (highest dose often 114 µM), without a hit: at the top dose activity change, negative = inhibition, usual class: inhibitors | Q962Y6 | actives 3% (n = 360,000) | purified TGR, DTNB reduction, TNB absorbance 405 nm; further: potency means the concentration at half of the fitted maximal effect; nearly all actives have a fitted effect of over 60% in size
#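 First, TGR (20 nM dispensed) and NADPH were mixed with compound. Second, a 15 min room-temperature incubation followed. Third, further NADPH and then DTNB were added to start the reaction. Finally, TNB absorbance was monitored kinetically.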
# Pf growth 48h: inhibits P. falciparum growth in the first generation, 48 h; Potency, µM (titrated, usually from 28.7 µM), for inactives: at the top dose activity change, negative = inhibition, hits mostly inhibitors; actives 5.9% (n = 310,000); P. falciparum luciferase growth in erythrocytes, 48 h; further: potency means the concentration at half of the fitted maximal effect
#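 Luciferase-expressing parasites in RBCs, 2% Hct / 0.1% parasitemia final; RPMI 1640 + 0.5% Albumax; 37 C, 5% CO2, one generation; luminescence read-out, lower signal = inhibition.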
# HCMV inh: blocks human cytomegalovirus replication; activity change, negative = inhibition, % at 57.5 µM; actives 4.5% (n = 410,000); HFF cells, HCMV-luciferase reporter, 72 h; active compounds read low; in the data active means activity change below about -60%; inconclusive means no clear call, values can overlap the other calls; inactive means above about -39%
#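 Steps: HFFs plated, 16 h 37C; compounds added; HCMV-luciferase added to MOI 1 PFU/cell; 72 h 37C; OneGlo reagent, 5 min room temperature; luminescence read, normalized to controls.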
# Pf growth 96h: P. falciparum growth inhibition at 96 hours. actives 6.9% (n = 320,000). Potency, µM (series often up to 28.7 µM), for the others: at the highest dose activity change, negative = inhibition, usual class: inhibitors. P. falciparum luciferase reporter growth, 96 h; further: potency means the concentration at half of the fitted maximal effect
#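 Two-generation exposure (96 h) targets delayed-death phenotype. Reporter parasites carrying integrated firefly luciferase, in red cells at 2% hematocrit and 0.05% parasitemia final, kept at 37 C, 5% CO2; luminescence loss indicates inhibition.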
# An asterisk follows results filed as active; u = inconclusive; x = no result shown; ! = not active in a repeat. Unless noted, the call rests on the fitted dose curve; in most records, active means well fitted curve in the direction sought with a large enough effect; inconclusive means small, poorly fitted or top-dose-only effect, or another doubt; inactive means no such curve, though single readings can be large; an effect the other way counts as inactive or inconclusive. On the % scale 0 is the no-effect control and ±100 the full control effect.
SMILES,FBPA Giardia inh,Sm TGR inh,Pf growth 48h,HCMV inh,Pf growth 96h
CN(C(=O)CCc1nc(-c2ccccc2F)no1)c1ccccc1,1%,17%,u,6,-30%
COc1ccc(-c2nc3ccc(C)cn3c2NCc2ccccc2)cc1SC1CCCCC1,x,-14%,10µM*,x,6.6µM*
COc1cc(S(=O)(=O)NCc2ccccn2)ccc1Cl,-18%,65%,27%,-3,17%
C#CC[N+]1(CC#Cc2ccccc2)CCCC1,2%,-30%,3.3µM*,-33,49%
COc1cc(OC)cc(-c2sc3ccc(OC)cc3c2C#CC2(N)CCCCC2)c1,x,x,x,-5,x
CCOC(=O)N1CCN(C(=O)COC(=O)c2cc(Cl)c(O)c(Cl)c2)CC1,-6%,3%,u,-73*,-25%
CCC(CC)C(C(=O)NCc1ccccc1)N1CCN(CCN2CCOCC2)CC1 (centres undefined),x,x,x,-2,x
CCN1CCN(C(=O)CS(=O)Cc2nc(-c3ccc(OC)cc3)oc2C)CC1 (centres undefined),2%,u,x,9,-98%
Cc1ccc(C2CC2c2n[nH]c(=S)n2-c2cccc(Cl)c2)cc1 (centres undefined),13%,-4%,6%,-23,-16%
Cn1c(SCC(=O)N2CCCC2)nc2ccccc21,-4%,1%,11%,-8,-3%
COC(=O)c1ccccc1NC(=O)CN(c1ccc(C)cc1)S(C)(=O)=O,-2%,5%,-4%,9,12%
Cc1ccc(Cn2c(=O)c3ccccc3n3c(-c4ccccc4)nnc23)cc1,x,9%,x,1,x
Nc1nc2c(ncn2C2OC(COC(=O)c3ccccc3)C(OC(=O)c3ccccc3)C2OC(=O)c2ccccc2)c(=O)[nH]1 (centres undefined),-6%,x,x,x,x
CC(C)C1C(=O)N(Cc2cn(CC3CCCCC3)nn2)CCS(=O)(=O)N1Cc1ccc(-c2ccc(Cl)nc2)cc1 (centres undefined),x,x,x,11,x
COc1ccc(N=C2NC(=O)/C(=C\C=C\c3ccccc3)S2)cc1,-1%,6%,u,-25,-1%
CN[C@H]1C[C@H]2c3[nH]c4ccc(-c5ccc(OC)cc5)cc4c3CCN2C(=O)[C@H]1[C@H](C)O,x,x,x,-103*,x
COc1ccc(N(C)S(=O)(=O)c2cccc(C(=O)N3CCN(c4ccccc4)CC3)c2)cc1,x,-17%,10µM*,-24,u
Cc1ccc(C(=O)NNC(=O)COc2ccc(Cl)cc2C)o1,x,3%,-6%,150,-14%
C#CC[N+]1(CC#Cc2cccc3ccccc23)CCOCC1,4%,28µM*,3.7µM*,-35,-5%
Cc1ccc(COC(=O)c2nn(C)c(=O)c3ccccc23)cc1,9%,-1%,18%,-92*,32%
CCc1ccccc1NC(=O)c1ccccc1Sc1ccc([N+](=O)[O-])cc1Cl,-2%,-12%,12µM*,14,-17%
CC[C@]1(C(=O)OC)[C@H]2C(=O)N(Cc3ccccc3)C(=O)[C@H]2[C@H]2CN=C(SC)N21,x,x,x,-10,x
CCCCn1c(N)c(N(CCC(C)C)C(=O)COC(=O)c2ccc([N+](=O)[O-])s2)c(=O)[nH]c1=O,x,x,x,-95*,x
CCC(CO)Oc1cc(NCc2cccc(C)c2)c2ncn(C(C)C)c2c1 (centres undefined),x,x,x,-76*,x
CCOC(=O)c1ccccc1NC(=O)c1sc2nc3n(c(=O)c2c1C)CCCC3,x,45µM*,x,25,x
SMILES,FBPA Giardia inh,Sm TGR inh,Pf growth 48h,HCMV inh,Pf growth 96h
O=C(CCc1nnc2ccc(NCc3ccccc3)nn12)NC1CCCCC1,x,9%,8%,u,12µM*
CC1=CC(C)(C)n2c(O)c(N=NC(N)=S)c3cc(C)cc1c32,1%,4%,u,-68*,-8%
O=C(CN1CCCCC1)N1CCN(S(=O)(=O)c2ccccc2)C1,1%,9%,10%,-103*,u
Cc1cc(OC(C)C(=O)NCc2cccnc2)c2c3c(c(=O)oc2c1)CCC3 (centres undefined),x,2%,u,0,10µM*
Cc1cc2nc(C(=O)NC3CCCCC3)c(-c3cccc(Br)c3)nc2cc1C,x,x,x,28,x
O=C(Nc1sc2c(c1C(=O)c1ccccc1)CCCC2)c1cccnc1,5%,-2%,0%,64,0.37µM*
CCC(C)Sc1cc(-c2nc3cc(C)ccn3c2NC2CCCCC2)ccc1OC (centres undefined),x,x,x,-84*!,x
Cc1ccc(N2CC(C(=O)NCc3ccc(C)n3C)CC2=O)cc1 (centres undefined),u,40µM*,21%,-27,58%
CN1CCN(c2ccc(NC(=O)c3ccc(-c4ccc(Br)cc4)o3)cc2)CC1,1%,-7%,10µM*,-33,8%
CCOc1ccc(NC(=O)c2cccc(OC(=S)N3CCC(C)CC3)c2)cc1,2%,-4%,u,55,12µM*
Cc1cc(C(=O)COC(=O)c2cc(Cl)c(O)c(Cl)c2)c(C)n1C,x,50µM*,-5%,2,16%
Cc1cc(C)[n+](Cc2ccccc2)cc1C(N)=O,x,x,x,18,x
CN(C)c1ccc(/C=C/C=C2/C(=O)NC(=O)N(c3ccccc3)C2=O)cc1,-21%,u,28%,-113*,-12%
CC1(c2ccc([N+](=O)[O-])cc2)CC(C)(C)N(C(=O)c2ccccc2)c2ccccc21 (centres undefined),6%,5%,-15%,x,u
Cc1c(C(=O)Nc2ccccc2F)sc2ncnc(N(C)C3CCCCC3)c12,x,-1%,x,-9,x
c1ccc2c(N3CCNCC3)nc(-c3ccc4c(c3)OCO4)nc2c1,-6%,x,x,x,x
Cc1ccc(C2c3[nH]c4ccccc4c3C[C@H]3C(=O)N(c4ccccc4C(=O)N4CCC[C@@H]4C(=O)O)C(=O)N23)cc1 (some centres undefined),15%,6%,u,-15,u
COC(=O)CNc1nc(Cl)nc(NC2CCCCC2)n1,10%,-10%,45%,125,5.2µM*
O=C(O)c1cc(-c2ccc(-c3c(-c4ccc5c(c4)OCO5)noc3-c3ccsc3)cc2)nc2ccccc12,-11%,-3%,2%,u,u
O=C(NCc1ccccn1)C1CCN(S(=O)(=O)c2cc(Cl)ccc2Cl)CC1,10%,-7%,-7%,-62*,95%
Cc1ccc(-n2ncc3c2CCCC3NC(=O)c2csnn2)cc1C (centres undefined),-1%,0%,u,u,u
COc1ncc2nc(-c3cn(C)c4ccccc34)c(=O)n(-c3ccccc3)c2n1,10%,x,x,x,x
O=C(NC1CCCCC1)C(c1ccncc1)N(Cc1ccc2c(c1)OCO2)C(=O)c1cnsn1 (centres undefined),-29%,-12%,u,-16,26%
Cc1cc(NCc2ccccn2)n2nc(C)c(-c3ccccc3)c2n1,0%,1%,1.7µM*,-83*,2.1µM*
